Experimental data reported in PubChem BioAssay AID720560 (Broad Institute, 2013).
Entries with a potency or affinity are not part of this list. Inconclusive results are not listed.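 Rule for the calls: active = signal drop whose fitted half-maximal concentration is at most twice the top valid dose; inconclusive = flat moderate drop between 30 and 70 percent, or an unreliable fit; inactive = the rest.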

Test: inhibitors of HRE-driven luciferase expression, dose response, ARNT-TACC3 inhibitor project, HeLa cells, luminescence, dry powder samples, 2158-08 (AID 720560)
Conditions: HeLa 3xHRE-luciferase reporter; series mostly up to 60 µM; activity change, negative = inhibition: at the top concentration

Activity change, negative = inhibition, inactive:
O=C(CSc1ccc(-c2ccccn2)nn1)Nc1ccccc1 25.6% [at 30 µM]
O=C(CSc1ccc(-c2ccccn2)nn1)NC1CCCCC1 49.1%
Cc1nnc(NC(=O)c2ccc(S(=O)(=O)N3CCCCC3)cc2)o1 -28.6%
Cc1c(C(=O)N(C)C)sc2nc(-c3ccccn3)[nH]c(=O)c12 38.4%
Cc1ccc(C(=O)Nc2nc(-c3ccccn3)cs2)cc1S(=O)(=O)N1CCOCC1 46.9% [at 30 µM]
CC1CCN(S(=O)(=O)c2ccc(C(=O)Nc3nnc(-c4ccno4)o3)cc2)CC1 17.4%
O=C(Nc1nnc(C2=COCCO2)o1)c1ccc(S(=O)(=O)N2CCCCC2)cc1 48.6%
CC1CCN(S(=O)(=O)c2ccc(C(=O)Nc3nnc(-c4ccccn4)o3)cc2)CC1 52.4%
C=CC1=C(C(=O)O)N2C(=O)[C@@H](NC(=O)/C(=N\O)c3csc(N)n3)[C@H]2SC1 (stereo in doubt) -8.92%
O=C(CSc1ccc(-c2ccccn2)nn1)N1CCCC1 101%
